Data taken from PMC7819943, “Rice protein-binding microarrays: a tool to detect cis-acting elements near promoter regions in rice”.
Whole data set: some 68,000 sequences, median “fluorescence intensity (a.u.)” near 9,100, cut for the highest 2% near 16,000. This is one part of a sample in which the highest values are shown more often than they occur.

target: OsWRKY34 (Oryza sativa, UniProt Q0JBA9 1-250); assay: protein-binding microarray (RPBM); PBS, 2% BSA, 51.3 ng/ul salmon testes DNA, 50 uM zinc acetate, 200 nM TF, 25 C, 1 h; high values mean tight binding; settings: protein: recombinant; tags: N-terminal polyhistidine and DsRed monomer fusion (pET32a); label: CyDye5-dUTP incorporated in the synthesized complementary strand; 3' TTTTT single-stranded linker to array surface; dsDNA, one strand shown
Outline: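 The binding signal for each feature is its fluorescence intensity in arbitrary units. An Axon 4000B scanner was used to read a custom Agilent array that had been made double-stranded with Cy5-dUTP primer extension, blocked with 2% BSA, incubated at 25 °C for 1 h with 200 nM protein in PBS, 2% BSA, salmon testes DNA and 50 µM zinc acetate, and washed. The protein was an N-terminal polyhistidine–DsRed transcription factor fusion from E. coli BL21-CodonPlus, purified on Ni–NTA.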

OsWRKY34, sequence (Q0JBA9 entry or part of it): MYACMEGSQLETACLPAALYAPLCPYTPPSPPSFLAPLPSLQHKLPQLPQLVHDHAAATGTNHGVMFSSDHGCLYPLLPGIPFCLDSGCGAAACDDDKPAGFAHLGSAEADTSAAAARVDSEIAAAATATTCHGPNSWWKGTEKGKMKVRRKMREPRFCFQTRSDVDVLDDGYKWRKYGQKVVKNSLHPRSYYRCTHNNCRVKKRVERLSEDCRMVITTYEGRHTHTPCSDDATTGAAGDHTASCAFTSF

Row | Sequence | binding signal
1 | CTAGTTGCTCCTAACTTGGCCTACTGTCCTCCATCTCCAACGGAGTCACCTAGTGCAG | 9280 fluorescence intensity (a.u.)
2 | CGCTGTATTTTGTTGGGATCACCTGTACATTTCTTCACAACGGAGTCACCTAGTGCAG | 10900 fluorescence intensity (a.u.)
3 | CTGTGGTGGTGTGCATACGGGTTGGGGTGGAGGGCTGCTCCGGAGTCACCTAGTGCAG | 17900 fluorescence intensity (a.u.)
4 | CATCTACGTGCTCTCTTTGGTTGGGGTGTTCTTGCTGCTACGGAGTCACCTAGTGCAG | 17700 fluorescence intensity (a.u.)
5 | CTATTATCTCCAGGGTGGGGTGGGGCCCATACGGCCAGGACGGAGTCACCTAGTGCAG | 10400 fluorescence intensity (a.u.)
6 | GTGATCCGGTGCCCTCTGACCCGCAACTTCCTTTTGGCACCGGAGTCACCTAGTGCAG | 8460 fluorescence intensity (a.u.)
7 | GGCGAGGGGAGAAGAGAAGAGGTGGGTGAGGTGGGGTTTCCGGAGTCACCTAGTGCAG | 12800 fluorescence intensity (a.u.)
8 | ACTTAGCAGCACTTGTCCCGTTCTCCTGAAGACAGTCCAACGGAGTCACCTAGTGCAG | 9480 fluorescence intensity (a.u.)
9 | TGCACAAAGGTTATGCGATATCGACGGTATATTTCCACAACGGAGTCACCTAGTGCAG | 9520 fluorescence intensity (a.u.)
10 | TGTTTGGTGCTGTCGGTACATGGGTGGTGGTTTTTTCTTTCGGAGTCACCTAGTGCAG | 17500 fluorescence intensity (a.u.)
11 | AATTGTAAAGTTGACTTTAATGTTTTTTTTATTGTGGTTTCGGAGTCACCTAGTGCAG | 8740 fluorescence intensity (a.u.)
12 | GGTTCTCTTTTCTTTTCTTTTCTTTTCTCCTGGAGTTTTTCGGAGTCACCTAGTGCAG | 9120 fluorescence intensity (a.u.)
13 | ACTCCATTTACGGGCAACTCTTGCTTGCGCAACGGGCCTTCGGAGTCACCTAGTGCAG | 8790 fluorescence intensity (a.u.)
14 | GCCTTCACAAAATCACAAGCGAATGATTTTACTGCCTTGCCGGAGTCACCTAGTGCAG | 9190 fluorescence intensity (a.u.)
15 | GAGAGAGGAAGAACAGTACGTGTCTAGGGGCATTTTGGTACGGAGTCACCTAGTGCAG | 9700 fluorescence intensity (a.u.)
16 | CGCCGTTGACTTTTTTAAAAATGTTTGACCGTTCCTCTTACGGAGTCACCTAGTGCAG | 20900 fluorescence intensity (a.u.)
17 | CCAAACCCAACCCTCGACGCCAATTAAACACCAATTTTCTCGGAGTCACCTAGTGCAG | 8920 fluorescence intensity (a.u.)
18 | TTTTAATCTCATTTTTTTTAACGGTTTTGCTATAATTTTTCGGAGTCACCTAGTGCAG | 8850 fluorescence intensity (a.u.)
19 | TAGATGATGCTGTTAACTTTTTCTCACATGTTTGACCATTCGGAGTCACCTAGTGCAG | 12700 fluorescence intensity (a.u.)
20 | CTCCCTCCGTTTCAAAATGTTTGACACCGTTGACTTTTTACGGAGTCACCTAGTGCAG | 28300 fluorescence intensity (a.u.)
21 | TTCTCCCTTTATTTTTGTTTATATAATTTCCAGATCAAAGCGGAGTCACCTAGTGCAG | 8890 fluorescence intensity (a.u.)
22 | GAGTTCGGCCTTTCCGGTTTCCGGTTGTGTTGTGAGGAGTCGGAGTCACCTAGTGCAG | 10600 fluorescence intensity (a.u.)

Row | Sequence | binding signal
23 | CTCCTCTTTGTGTGTAGACTGAAAAGGTGGAAAGTTTACCCGGAGTCACCTAGTGCAG | 9750 fluorescence intensity (a.u.)
24 | CCACTGCATACCAACACCAACCACTGTACTAGCACTACTACGGAGTCACCTAGTGCAG | 8980 fluorescence intensity (a.u.)
25 | AAGATTTGCTGGGAGGGTGGGGTGGGGATTAGTCCCTAAACGGAGTCACCTAGTGCAG | 24500 fluorescence intensity (a.u.)
26 | CGTCTCCTCTCTCTCTCTCTCTCTCTCTCGCCTCCGCTTCCGGAGTCACCTAGTGCAG | 8240 fluorescence intensity (a.u.)
27 | ATTTTGACTTTTTGGTTGCGCTATTTGATTACTCGTCTTACGGAGTCACCTAGTGCAG | 19400 fluorescence intensity (a.u.)
28 | TCATCTCATCTCTCTCGTTTTTATATGCACGTTTTTCAAACGGAGTCACCTAGTGCAG | 9530 fluorescence intensity (a.u.)
29 | TCCCAACCCACCGTTCCATTCTCTCGAGCTCACCCCGTCACGGAGTCACCTAGTGCAG | 10500 fluorescence intensity (a.u.)
30 | ATGGGTTGGGACTGTCCTGGTGCGCGATTACTAACGTGGACGGAGTCACCTAGTGCAG | 8790 fluorescence intensity (a.u.)
31 | TCTTGGCGCTGTCGGTGTGTGGGTGGCGTTATATTTTTTTCGGAGTCACCTAGTGCAG | 9900 fluorescence intensity (a.u.)
32 | GTTCTCACACTTCAGATTGTTATGTTTGGCTATGCTGTCTCGGAGTCACCTAGTGCAG | 9600 fluorescence intensity (a.u.)
33 | CCGACCCGACCCGACCACCCACCGGCGAGGCCCACTCCGTCGGAGTCACCTAGTGCAG | 8620 fluorescence intensity (a.u.)
34 | AGGGTAAGAGGAGGAGGAGGAGGGGTAGGCGAGGGAGATGCGGAGTCACCTAGTGCAG | 8490 fluorescence intensity (a.u.)
35 | TCTGAGTGGTTCTCTGGGCGTTGTTGGTGCGTTCTTGATCCGGAGTCACCTAGTGCAG | 8900 fluorescence intensity (a.u.)
36 | AGTAGGTTGTTGGTTTTGTACCTTTGGGCTCTTTGCCTTTCGGAGTCACCTAGTGCAG | 10900 fluorescence intensity (a.u.)
37 | GACTACTGAATGTGCTATTCTTGGCCTTTTCTATAGATAACGGAGTCACCTAGTGCAG | 9960 fluorescence intensity (a.u.)
38 | CAACCCACACACCACCACACAGATCACAACAGCAAGTTGTCGGAGTCACCTAGTGCAG | 8160 fluorescence intensity (a.u.)
39 | GGGGTTATGGTGGATTTGGTGCTTTGGGGCATTATGTTTACGGAGTCACCTAGTGCAG | 13800 fluorescence intensity (a.u.)
40 | TACCTGATTTGTGCATATGTTTCTTTCTGTTTTGCCCTTACGGAGTCACCTAGTGCAG | 8170 fluorescence intensity (a.u.)
41 | TAAGACGTTTTGACTTTTTTTTTTCCTATTTAAACCTTTTCGGAGTCACCTAGTGCAG | 13500 fluorescence intensity (a.u.)
42 | CAAAAACACTCCACATATTTTTCCTTTTAGTTACGTAATTCGGAGTCACCTAGTGCAG | 9500 fluorescence intensity (a.u.)
43 | TTAGGGGCGGTGGGTGGTTTTCGGCTGGGAAATCGCGGATCGGAGTCACCTAGTGCAG | 11500 fluorescence intensity (a.u.)
